Our source for the reporter fold induction values is the supplement of paper PMC3616981.

Compound in this assay: CC(C)c1cccc(C(C)C)c1N1C(=O)c2ccc(O)cc2C1=O
Put plainly: reporter fold induction vs vehicle; higher = higher reporter activity. How it is done:
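Attagene multiplexed transcription-factor reporter assay (48 cis response elements and 25 trans nuclear-receptor constructs) treated with 5HPP-33 at 8 concentrations (0.091–200 µM). The response is fold induction of reporter activity relative to vehicle control. Cell line and time not stated in the paper; tested in ToxCast Phase II for this study.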

Regarding Myc_CIS, the reporter fold induction runs as follows: (0.091 µM) 1.01; (0.274 µM) 1.03; (0.823 µM) 0.99; (2.469 µM) 0.982; (7.407 µM) 1.09; (22.22 µM) 1.04. The reporter fold induction was 1.05 (66.67 µM) and 2.33 (200 µM).

Take ERE_CIS: the reporter fold induction was determined as 1.55 (0.091 µM); 2.27 (0.274 µM); 1.01 (0.823 µM); 0.967 (2.469 µM); 4.09 (7.407 µM); 3.27 (22.22 µM). Besides, the reporter fold induction reads like this: (66.67 µM) 4.08; (200 µM) 0.978.

Regarding GLI_CIS, the reporter fold induction was determined as 1.04 (0.091 µM); 0.925 (0.274 µM); 1 (0.823 µM); 1.04 (2.469 µM); 0.914 (7.407 µM); 0.833 (22.22 µM). Also, the reporter fold induction runs as follows: (66.67 µM) 1.19; (200 µM) 2.1.

Turning to LXRb_TRANS, the reporter fold induction turned out to be 1.17 (0.091 µM); 1.09 (0.274 µM); 1 (0.823 µM); 1.16 (2.469 µM); 0.89 (7.407 µM); 0.837 (22.22 µM). The reporter fold induction (66.67 µM) came out at 1.13 and the reporter fold induction (200 µM) turned out to be 1.11.

On to E_Box_CIS, for which the reporter fold induction worked out at 1.04 (0.091 µM); 0.955 (0.274 µM); 1.02 (0.823 µM); 0.967 (2.469 µM); 1.11 (7.407 µM); 0.945 (22.22 µM). The reporter fold induction by setting is: (66.67 µM) 1.06; (200 µM) 0.895.
